Experimental data: PubChem BioAssay (NCATS)
Inconclusive results are not listed. Activity calls are given as the source filed them. The call rests on the fitted dose curve; in most records, active means well fitted cell-killing curve with a large enough effect; inconclusive means small, poorly fitted or top-dose-only effect; inactive means no such curve, though single readings can be large or run the other way.

Assay: Cell Viability - LYMP2-001 (AID 921); further: nearly all actives have a fitted effect of over 70% in size
Conditions: LYMP2-001 lymphoblastoid cell viability; series mostly up to 92.2 µM
Description: NIH Chemical Genomics Center [NCGC]
NIH Molecular Libraries Screening Centers Network [MLSCN]
National Institutes of Environmental Health Sciences [NIEHS]
National Toxicology Program [NTP]
We have developed a 1536-well cell-based assay for quantitative high throughput screening (qHTS) against a number of cell lines to determine in vitro cytotoxicity of small molecules. This particular assay uses a human lymphoblastoid cell line (LYMP2-001) purchased from Coriell Institute for Medical Research.
NCGC Assay Protocol Summary:
The CellTiter-Glo luminescent cell viability assay (Promega) is a homogeneous method to measure the number of viable cells in culture. The end point readout of this assay is based on quantitation of intracellular ATP, an indicator of metabolic activity, using the luciferase reaction. Luciferase catalyzes the oxidation of beetle Luciferin to oxyluciferin and light in the presence of ATP. The luminescent signal is proportional to amount of ATP present.
Using the CellTiter-Glo luminescent cell viability assay, the amount of cellular ATP was measured in the lymphoblastoid cell line with complete culture medium following compound treatment for 24 hours. The assay was performed in opaque white Kalypsys 1536-well plates. In the screen, tetraoctylammonium bromide was used as positive control. Library compounds were measured for their ability to cause acute toxicity in the cell line, as reflected by a decrease in intracellular ATP levels, in a concentration-dependent manner. […] AC50 values were determined from concentration-response data modeled with the standard Hill equation.
qHTS protocol for CellTiter Glo lymphoblastoid cellular assay
[Step] [Parameter] [Value] [Description]
1. Reagent; 5 uL; 2500 lymphoblastoid cells/well
2. Time; 5 hr; 37 C incubation
4. Controls; 23 nL; Tetraoctylammonium bromide 6.4pM to 92 uM
5. Time; 24 hr; 37 C incubation
6. Reagent; 5 uL; CellTiter Glo reagent
7. Time; 30 min; Room Temperature
8. Detection; Luminescence; Viewlux plate reader
Keywords: cell viability, cytotoxicity, lymphoblastoid cell line, luminescence, NTPHTS, NTPHTS_NCGC, NIEHS, DSSTox, MLSMR, MLSCN, NIH Roadmap, qHTS, NCGC
With `CCC(C)(C)c1ccc(O)cc1` the outcome was “inactive”.
With `Clc1ccc(C(c2ccc(Cl)cc2)C(Cl)(Cl)Cl)cc1` the outcome was “inactive”.
In the case of `COC(=O)C(c1ccccc1)C1CCCCN1` (stereo not drawn), the outcome is reported as “inactive”.
With `CCCC(C)(COC(N)=O)COC(N)=O` the outcome was “inactive”.
With `NCCc1ccc(O)cc1` the outcome was “inactive”.
In the case of `CCOC(=O)CC(SP(=S)(OC)OC)C(=O)OCC` (stereo not drawn), the outcome is reported as “inactive”.
With `CN1C[C@H](C(=O)N[C@]2(C)O[C@@]3(O)[C@@H]4CCCN4C(=O)[C@H](Cc4ccccc4)N3C2=O)C=C2c3cccc4[nH]cc(c34)C[C@H]21` the outcome was “inactive”.
With `C[C@]12CCC(=O)C=C1CC[C@@H]1[C@@H]2CC[C@]2(C)C(=O)CC[C@@H]12` the outcome was “inactive”.
With `CC(C)c1cccc(C(C)C)c1O` the outcome was “inactive”.
For `Nc1ccccc1C(=O)O`, the outcome was “inactive”.
In the case of `Oc1ccc(Cl)cc1`, the outcome is reported as “inactive”.
With `CC(C)NC(C)C` the outcome was “inactive”.
In the case of `C[C@]1(O)CC[C@H]2[C@@H]3CCC4=CC(=O)CC[C@]4(C)[C@@]3(F)[C@@H](O)C[C@@]21C`, the outcome is reported as “inactive”.
In the case of `Nc1ccccc1`, the outcome is reported as “inactive”.
In the case of `COc1cc(OC)c(OC)cc1C=O`, the outcome is reported as “inactive”.
In the case of `O=P1(N(CCCl)CCCl)NCCCO1` (stereo not drawn), the outcome is reported as “inactive”.
With `C[C@]12CCC(=O)C=C1CC[C@@H]1[C@@H]2CC[C@@]2(C)[C@H]1CC[C@]2(C)O` the outcome was “inactive”.
In the case of `COP(=S)(OC)Oc1ccc(SC)c(C)c1`, the outcome is reported as “inactive”.
